Assay results published in PubChem BioAssay (Tox21).
Inconclusive results are not listed. A call without a number means that no potency is given here. Calls of active or inactive are those of the source. Calls follow the shape of the dose curve; as a rule, active = well fitted activation curve with a large enough effect; inconclusive = small, poorly fitted or top-dose-only effect; inactive = flat fitted curve, though single readings scatter.

Assay: qHTS assay to identify small molecule phospholipidosis (PLD) inducers (AID 1259344)
Details: HepG2 phospholipidosis, LipidTOX Red imaging, 24 h; series mostly up to 38.3 µM
How it was run: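 Cells (HepG2, 900 per well) attach for 4 h, receive LipidTOX Red and compound together, incubate 24 h at 37 C, are fixed 30 min with paraformaldehyde/Hoechst, then imaged at one site per well.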

SMILES	Potency	PLD induction
C[C@H](Cc1ccc(O)c(O)c1)[C@@H](C)Cc1ccc(O)c(O)c1	inactive	–
CN1[C@@H](CC(=O)c2ccccc2)CCC[C@H]1C[C@H](O)c1ccccc1	inactive	–
CO[C@H](C(=O)[C@@H](O)[C@@H](C)O)C1Cc2cc3cc(O[C@H]4C[C@@H](O[C@H]5C[C@@H](O)[C@H](O)[C@@H](C)O5)[C@@H](O)[C@@H](C)O4)c(C)c(O)c3c(O)c2C(=O)[C@H]1O[C@H]1C[C@@H](O[C@H]2C[C@@H](O[C@H]3C[C@](C)(O)[C@H](O)[C@@H](C)O3)[C@H](O)[C@@H](C)O2)[C@H](O)[C@@H](C)O1 (stereo partly specified)	inactive	–
Nc1nc(NC2CC2)c2ncn([C@@H]3C=C[C@@H](CO)C3)c2n1	inactive	–
O=C(O)c1ccccc1[O-].O=C(O)c1ccccc1[O-].[Zn+2]	inactive	–
CCOC(=O)[C@H](CCc1ccccc1)N[C@@H](C)C(=O)N1[C@H](C(=O)O)C[C@H]2CCCC[C@@H]21	inactive	–
O=C(O)/C=C/C(=O)Nc1ccc(S(=O)(=O)Nc2nccs2)cc1	inactive	–
NCCCC[C@H](NC(=O)[C@@H]1CCCN1C(=O)[C@@H]1CSSC[C@H](N)C(=O)N[C@@H](Cc2ccc(O)cc2)C(=O)N[C@@H](Cc2ccccc2)C(=O)N[C@@H](CCC(N)=O)C(=O)N[C@@H](CC(N)=O)C(=O)N1)C(=O)NCC(N)=O	inactive	–
O=S(=O)(O)CC(S)CS (stereo unspecified)	inactive	–
CC(=O)NC[C@H]1CN(c2ccc(N3CCOCC3)c(F)c2)C(=O)O1	inactive	–
O=C(O)Cc1nn(Cc2ccc(Br)cc2F)c(=O)c2ccccc12	inactive	–
O=C1CC[C@@H](C(=O)N[C@H]2C[C@@H]2c2ccccc2)N1	inactive	–
Cc1cc(=O)c(C(=O)N[C@@H](C(=O)N[C@@H]2C(=O)N3C(C(=O)O)=C(CSc4nnnn4C)CS[C@H]23)c2ccc(O)cc2)c[nH]1	inactive	–
CCN(CC)C(=O)c1cccnc1	inactive	–
CS(=O)(=O)c1ccc([C@@H](O)[C@@H](COC(=O)CN)NC(=O)C(Cl)Cl)cc1	inactive	–
NC(=O)c1cc[n+](CC2=C(C(=O)O)N3C(=O)[C@@H](NC(=O)C(c4ccccc4)S(=O)(=O)[O-])[C@H]3SC2)cc1 (stereo partly specified)	inactive	–
CC(C)OC(=O)Nc1ccc2nc(-c3cscn3)[nH]c2c1	inactive	–
CCCCC[C@H](O)/C=C/[C@@H]1[C@@H](C/C=C\CCCC(=O)O)[C@@H](O)C[C@H]1O	inactive	–

SMILES	Potency	PLD induction
CCCCCCCCCCCC[n+]1ccc2ccccc2c1	inactive	–
CCN(CC)CCNC(=O)c1ccc(NS(C)(=O)=O)cc1	–	-0.241% [at 7.66 µM] (inactive)
CC(C)(S)C(=O)N[C@@H](CS)C(=O)O	inactive	–
CCCOC(=O)c1ccccc1O	inactive	–
O=C(O)c1cc(O)c2c(c1)[C@H]([C@H]1c3cc(C(=O)O)cc(O)c3C(=O)c3c(O[C@@H]4O[C@H](CO)[C@@H](O)[C@H](O)[C@H]4O)cccc31)c1cccc(O[C@@H]3O[C@H](CO)[C@@H](O)[C@H](O)[C@H]3O)c1C2=O	inactive	–
CC/C=C\C/C=C\C/C=C\C/C=C\C/C=C\C/C=C\CCC(=O)O	inactive	–
C[S+](C)CCC(N)C(=O)O (stereo unspecified)	inactive	–
O=C(CCCN1CCN2CCCC2C1)c1ccc(F)cc1 (stereo unspecified)	inactive	–
CON=C1C[C@]2(C[C@@H]3C[C@@H](C/C=C(\C)C[C@@H](C)/C=C/C=C4\CO[C@@H]5[C@H](O)C(C)=C[C@@H](C(=O)O3)[C@]45O)O2)O[C@H](/C(C)=C/C(C)C)[C@H]1C	inactive	–
O=C(O)[C@@H]1C[C@H](CP(=O)(O)O)CCN1	inactive	–
O=C(O)CCCC/C=C(\c1ccccc1)c1cccnc1	inactive	–
C[C@@H]1C(=O)NC2=Nc3cccc(Cl)c3CN21	inactive	–
C[C@H](O)CN(C)C	inactive	–
CC(C)C[C@@H](NC(=O)[C@@H](O)[C@H](N)Cc1ccccc1)C(=O)O	inactive	–
CC1(C)S[C@@H]2[C@H](NC(=O)[C@@H](NC(=O)N3CCNC3=O)c3ccccc3)C(=O)N2[C@H]1C(=O)O	inactive	–
C[C@]12O[C@H](C[C@]1(O)CO)n1c3ccccc3c3c4c(c5c6ccccc6n2c5c31)CNC4=O	inactive	–
O=C(O)COc1ccccc1/C=N/NC(=O)c1ccncc1	inactive	–
NCC[C@H](O)C(=O)N[C@@H]1C[C@H](N)[C@@H](O[C@H]2O[C@H](CN)CC[C@H]2N)[C@H](O)[C@H]1O[C@H]1O[C@H](CO)[C@@H](O)[C@H](N)[C@H]1O	inactive	–
